20 molecules from PubChem BioAssay (NCATS) can be followed below.

Results filed as inconclusive are left out. A call without a number means that no potency is given here. Activity calls are given as the source filed them. Calls come from the whole dose curve; as a rule, active = well fitted activation curve with a large enough effect; inconclusive = small, poorly fitted or top-dose-only effect; inactive = no such curve, though single readings can be large or run the other way.
Potency is the fitted concentration of half-maximal effect.

A short description of this assay: Validation screen for small molecules that induce genotoxicity in human embryonic kidney (HEK293T) cells expressing luciferase-tagged ELG1 (AID 493106). The following applies: luminescence; series mostly up to 46.1 µM. In outline:
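Cells were dispensed at 2,000 per well, then 23 nL compound or DMSO was pinned in. After 16 hr at 37 °C and 5% CO2, ONE-Glo reagent was added. Luciferase activity was measured following 30 min at room temperature.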
Consider `Nc1nc2c(ncn2COCCO)c(=O)[nH]1`, for which the Potency entry was “inactive”.

As to `CCOC(=O)C1=C[C@]2(CC)CCCN3CCc4c(n1c1ccccc41)[C@@H]32`, the Potency result is “inactive”.

`CNC[C@H](O)c1cccc(O)c1`: the Potency result is “inactive”.

As for `OC(CCN1CCCCC1)(c1ccccc1)C1CC2C=CC1C2` (stereo not given), the Potency entry was “inactive”.

As for `Cc1ccc(N(CC2=NCCN2)c2cccc(O)c2)cc1`, the Potency entry is “inactive”.

For the molecule `NC(=O)c1cnccn1`, the Potency entry is “inactive”.

Regarding `O=c1[nH]cnc2[nH]ncc12`, the Potency entry is “inactive”.

Turning to `Cc1[nH]c(=O)c(C#N)cc1-c1ccc2nccn2c1`, the Potency result is “inactive”.

Consider `CC(C)NCC(O)COc1ccc(COCCOC(C)C)cc1` (stereo not given), for which the Potency result is “inactive”.

On to `Cc1cc2c(C(C)C)c(O)c(O)c(C=O)c2c(O)c1-c1c(C)cc2c(C(C)C)c(O)c(O)c(C=O)c2c1O`, for which the Potency result was “inactive”.

For the molecule `Cc1cccc(-c2[nH]c(C(C)(C)C)nc2-c2ccc3nccnc3c2)n1`, the Potency entry is “inactive”.

On to `CCOC(=O)N1CCC(=C2c3ccc(Cl)cc3CCc3cccnc32)CC1`, for which the Potency entry is “inactive”.

Consider `O=C(Nc1nc2ccccc2n1CCN1CCOCC1)c1cccc([N+](=O)[O-])c1`, for which the Potency result is “inactive”.

On to `Cc1oncc1C(=O)Nc1ccc(C(F)(F)F)cc1`, for which the Potency was 2060 nM (active).

As for `Nc1ncnc2nc(-c3ccc(N4CCOCC4)nc3)cc(-c3cccc(Br)c3)c12`, the Potency entry is “inactive”.

Consider `CN1CCN(CCCN2c3ccccc3Sc3ccc(C(F)(F)F)cc32)CC1`, for which the Potency result is “inactive”.

As to `CCn1cc(C(=O)O)c(=O)c2cc(F)c(N3CCNC(C)C3)c(F)c21` (stereo not given), the Potency result is “inactive”.

As for `CCCCNc1cc(C(=O)O)cc(S(N)(=O)=O)c1Oc1ccccc1`, the Potency result is “inactive”.

On to `CC(=O)Oc1ccccc1C(=O)O`, for which the Potency entry was “inactive”.

Consider `NC[C@H](O)c1ccc(O)c(O)c1`, for which the Potency result was “inactive”.
